KB-V1 cytotox: KB-V1 MDR subline cytotoxicity; KB-V1 MDR cells viability, CellTiter-Glo, 72 h; Potency, µM (top dose mostly 46.1 µM), most hits filed as cytotoxic; 400,000 tested, 3.4% active; AID 1347076; also: % is scaled to controls: 0 for no effect and ±100 for the full control effect; nearly all actives have a fitted effect of over 60% in size
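Drug-selected KB-V1 cells, grown in DMEM lacking phenol red with 10% FBS, receive compound titrations; after three days at 37 degrees C, surviving cell ATP is quantified by CellTiter-Glo luminescence and responses normalized and curve-fitted.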
RORgamma inh: ROR gamma (mouse) transcription inhibition. Drosophila S2 Gal4-RORgamma UAS-luciferase reporter, 20 h. Potency, µM (doses to about 53.6 µM), without a hit: at the highest dose activity change, negative = inhibition, actives largely listed as inhibitors. 310,000 tested, 5.4% active; also: % is scaled to controls: 0 for no effect and ±100 for the full control effect; nearly all actives have a fitted effect of over 60% in size
Target sequence (P51450 whole entry, looked up, the tested form may be a part): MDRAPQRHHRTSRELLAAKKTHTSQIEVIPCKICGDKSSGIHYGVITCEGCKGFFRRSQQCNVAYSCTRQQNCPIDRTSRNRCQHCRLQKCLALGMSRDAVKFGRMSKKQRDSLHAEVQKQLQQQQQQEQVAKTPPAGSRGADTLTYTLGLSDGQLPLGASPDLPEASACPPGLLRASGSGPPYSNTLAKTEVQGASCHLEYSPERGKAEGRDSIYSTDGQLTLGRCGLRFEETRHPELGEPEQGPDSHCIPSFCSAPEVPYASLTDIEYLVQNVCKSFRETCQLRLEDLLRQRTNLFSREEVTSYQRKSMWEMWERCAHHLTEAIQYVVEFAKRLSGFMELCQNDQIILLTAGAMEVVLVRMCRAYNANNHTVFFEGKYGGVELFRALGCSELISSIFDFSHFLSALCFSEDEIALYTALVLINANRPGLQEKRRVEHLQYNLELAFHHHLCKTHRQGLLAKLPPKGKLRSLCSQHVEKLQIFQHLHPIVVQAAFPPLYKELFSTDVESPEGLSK
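A Gal4/UAS one-hybrid system in insect cells: metallothionein-promoter Gal4–ROR gamma fusion plus Photinus luciferase reporter. Copper sulfate 700 uM final, 20 hr ambient incubation, luminescent detection after 10 min with reagent.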
SW480 rerep: DNA re-replication induction in SW480 cells; SW480 DNA re-replication, Hoechst DNA content imaging, 48 h; AID 624297; 340,000 tested, 1.8% active; Potency, µM (top dose mostly 46.1 µM), for the others: at the highest dose re-replication activation, usual class: activators; also: % of control where 0% means no effect; nearly all actives have a fitted effect of over 55% in size
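Per well, 250 cells were exposed to pinned compound for 48 hr. Nuclear DNA was visualised with Hoechst (40 min, 37 C) and total object intensity recorded by fluorescence scanning.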
MCF10A rereplic: inducers of DNA re-replication in MCF 10A breast cells | AID 624296 | Potency, µM (doses to about 46.1 µM), for the others: top-dose activity, positive = re-replication, hits mostly activators | 350,000 tested, 2.9% active | MCF 10A DNA re-replication, Hoechst nuclear intensity, 48 h; also: % of control where 0% means no effect; nearly all actives have a fitted effect of over 50% in size
KB-3-1 cytotox: KB-3-1 parental cell cytotoxicity | KB-3-1 viability, CellTiter-Glo ATP luminescence, 72 h | Potency, µM (doses to about 46.1 µM), hits mostly cytotoxic | 400,000 tested, 1.4% active; also: % is scaled to controls: 0 for no effect and ±100 for the full control effect; nearly all actives have a fitted effect of over 60% in size
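KB-3-1 cells, DMEM (no phenol red) + 10% FBS; compound by pin transfer, 72 h, 37 °C. Readout: CellTiter-Glo luminescence after 10 min. Data normalized, curve-fitted.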
VP16 counter: counter-screen for ROR gamma inhibitors: Gal4-VP16 reporter; Drosophila S2 Gal4-VP16 UAS-luciferase, luminescence, 20 h; Potency, µM (titrated, usually from 53.6 µM), for the others: at the highest dose activity, negative = inhibition, usual class: inhibitors; 310,000 tested, 3.5% active; AID 2546;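 also: Gal4-VP16 expression switched on by copper sulfate through the metallothionein promoter; % is scaled to controls: 0 for no effect and ±100 for the full control effect; nearly all actives have a fitted effect of over 50% in size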
Active calls of the source: *; i = inactive; ? = inconclusive; nt = no result shown; ! = not active in a repeat; [ ] = remark or other dose. Only some compounds are listed: those with a hit (about 10% of all), similar ones and a draw of the others. Calls follow the shape of the dose curve; as a rule, active = well fitted curve in the direction sought with a large enough effect; inconclusive = small, poorly fitted or top-dose-only effect, or another doubt; inactive = no such curve, though single readings can be large; an effect the other way counts as inactive or inconclusive. Potency is read from the fitted curve at half-maximal effect.

SMILES	KB-V1 cytotox	RORgamma inh	SW480 rerep	MCF10A rereplic	KB-3-1 cytotox	VP16 counter
CCCCn1c(CCc2ccccc2)nc2cc3[nH]c(=O)c(C(C)C)nc3cc21	i	34.2%	1.5%	?	i	-13.7%
COc1ccc(NC(=S)N2CCN(C(c3ccccc3)c3ccccc3)CC2)c(OC)c1	i	5.01µM*	2.6%	20.2%	i	?
COc1ccc(/C=C2\Sc3ccc(C(=O)NCCN4CCCCCC4)cc3N(C)C2=O)cc1	i	-8.6%	255.3%	?	i	-13.0%
COc1ccc(NC(=O)c2ccc(Cl)c(S(=O)(=O)N3CCc4ccccc4C3)c2)cn1	4.61µM*	-66.8%	-2.5%	?	i	?
COCCN(C(=S)Nc1ccc(C)cc1)C(C)c1ccco1 (centres undefined)	i	?	-0.5%	-0.1%	i	-14.4%
CCN1CCN(c2ncc3c(n2)CC(c2ccc(OC)c(OC)c2)CC3=O)CC1 (centres undefined)	20.6µM*	9.2%	?	?	16.4µM*	3.5%
O=C(Nc1ccncc1)c1ccc(Br)cc1	?	27.1%	-2.2%	7.9%	i	3.2%
COC(=O)c1c(NC(=O)c2ccc(S(=O)(=O)N3CCCCC3C)cc2)sc2c1CCN(C(C)C)C2 (centres undefined)	i	nt	nt	nt	i	nt
COC(=O)c1ccc(C)c(NS(=O)(=O)c2ccc3c(c2)OCCO3)c1	1.16µM*	?	-1.5%	0.0%	2.31µM*	?
FC(F)C(F)(F)Oc1cccc(-c2n[nH]c(=S)n2Cc2ccccc2)c1	i	nt	27.4%	?	i	nt
CCC(=O)NC(Nc1sc2c(c1C(=O)OC)CCCC2)(C(F)(F)F)C(F)(F)F	?	-13.5%	-0.3%	4.9%	i	-1.2%
c1coc(CNc2nc3ccccc3s2)c1	?	-40.1%	1.7%	3.0%	i	-0.5%
CCCCOP(=O)(OCCCC)C(Nc1ccccc1)c1ccc2c(c1)OCO2 (centres undefined)	7.31µM*	?	-59.8%	?	?	?
CCCCC(=O)Nc1cc(-c2nc3ccccc3o2)ccc1OC	i	nt	nt	nt	i	nt
CCOc1ccc(CC(=O)NNC(=S)NC)cc1	i	-37.4%	-55.7%	1.3µM*	i	-0.8%
Cc1ccc(NC(=S)N/N=C/c2ccc(Cl)c([N+](=O)[O-])c2)cc1	i	17.8µM*	-6.5%	?	i	?
O=C(c1ccc(-c2ccccc2)cc1)C1CCCN(Cc2ccncc2)C1 (centres undefined)	i	11.2µM*	17.1%	?	i	0.0%
c1ccc(-c2nc(NCc3ccco3)c3oc4ccccc4c3n2)cc1	?	-16.0%	3.5%	16.4µM*	i	-1.5%
COc1cccc(N2C(=O)/C(=C\c3cccs3)NC2=S)c1	i	10µM*	-0.4%	-1.5%	i	?
O=C1Nc2ccccc2-n2nnnc2C1N1CCN(C(=O)C2CCCO2)CC1 (centres undefined)	i	nt	nt	nt	i	nt
CCOC(=O)c1cccc(NC(=O)CCS(=O)(=O)c2cccs2)c1	20.6µM*	?	-2.4%	3.8%	i	-1.9%
O=C(O)c1ccc(N/N=C/C2=C(N3CCOCC3)C(=C\c3ccccc3)/CC2)cc1	i	-1.1%	18.4µM*	?	i	-7.9%
O=C(CSc1ccc(Cl)cc1)Nc1ccc(-c2nc3ccccc3[nH]2)cc1	i	?	?	20.6µM*	i	?
O=C(CSc1ccc2nnc(-c3cccc(F)c3)n2n1)NCc1ccco1	16.4µM*	6.6%	-4.0%	11.8%	i	6.4%
Cc1ccc(S(=O)(=O)N2CCCC2CNC(=O)C(=O)NCc2ccccn2)cc1 (centres undefined)	i	nt	19.7%	-21.1%	i	nt
SMILES	KB-V1 cytotox	RORgamma inh	SW480 rerep	MCF10A rereplic	KB-3-1 cytotox	VP16 counter
CCOc1ccc(S(=O)(=O)Nc2ccccc2SC)cc1	16.4µM*	18.2%	6.2%	-9.0%	?	0.1%
NCCCn1cnc2ccccc21	?	7.9%	-3.7%	0.581µM*	i	1.6%
COc1ccc(OC)c(/C=C/c2ccc3ccccc3n2)c1	i	nt	nt	nt	i	nt
C=CCNc1sc(C(=O)c2ccccc2)c(N)c1-c1nc2ccccc2s1	?	4.47µM*	8.3%	9.6%	i	15.8µM*
NNC(=O)C1CC1c1ccc(Cl)cc1 (centres undefined)	i	-42.8%	0.3%	2.4%	i	2.6%
CC(C)C[C@H](NC(=O)c1nc[nH]c1C(=O)NCCCCCN)C(=O)OCc1ccccc1	i	nt	-21.3%	?	i	nt
Cc1cccc(C)c1NC(=O)CN1CCCCCC1	nt	19.8%	-4.4%	1.3%	nt	-1.0%
Oc1ccc(Cl)c2cccnc12	?	1.78µM*	20.6µM*	?	?	3.16µM*!
CC(C)(C)NC(=O)C(c1cc2ccccc2o1)n1c(-c2ccc(-c3ccccc3)cc2)nc2ccccc21 (centres undefined)	?	nt	nt	nt	i	nt
O=C(CN1CCC(C(O)(c2ccccc2)c2ccccc2)CC1)Nc1ccccc1	?	-21.4%	-2.9%	-4.3%	i	-7.5%
CC1=C(C(N)=O)C(c2cccs2)NC(=S)N1 (centres undefined)	i	-8.0%	-0.8%	-6.5%	i	6.5%
CCc1nnc(NC(=O)c2sc3nc4c(cc3c2N)CCCCC4)s1	i	?	8.2µM*	16.4µM*	?	?
CCOP(=O)(OCC)C(C#N)=C1SCN(c2ccc(Cl)cc2)CS1	i	14.1µM*	-8.4%	-3.2%	?	?
CCOc1ccc(CC(=O)Nc2c(C(=O)c3ccc(F)cc3)oc3ccc(Cl)cc23)cc1OCC	i	nt	nt	nt	i	nt
OCc1ccccc1SSc1ccccc1CO	?	nt	?	18.4µM*	?	nt
Cc1ccc(NC(=S)N(C)N)cc1Cl	i	?	-3.8%	-3.7%	i	5.2%[10 µM]
CCc1cc2c(SCc3nc4sc(C(C)=O)c(C)c4c(=O)[nH]3)ncnc2s1	i	10µM*	-4.7%	-5.5%	i	?
Cc1ccccc1-c1nccc(NCCN2CCOCC2)n1	nt	1.7%	nt	nt	nt	5.4%
CCN(CC)CCN1C(=O)C(O)=C(C(C)=O)C1c1ccccc1[N+](=O)[O-] (centres undefined)	?	5.8%	?	20.6µM*	i	-6.6%
Cc1cc(NC(=O)c2ccc(-c3ccc(F)c(Cl)c3)o2)no1	i	-18.4%	-36.1%	?	i	3.6%

Screening results as filed in PubChem BioAssay.
